Measurements taken from paper PMC4336329 (PLoS ONE, 2015).
Hit rate of the full screen: of about 310,000 compounds, about 14,000 (4.5%) showed an effect of 50% or more. The effect is printed as a negative number. Only a selection was taken, and strong results are over-represented in it overall.

These molecules were tested against human ether-à-go-go-related gene (hERG) potassium channel (human, UniProt Q12809) (assay: primary screen, population patch clamp on CHO cells stably expressing hERG; higher = less effect of the substance).
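Further: peak tail current of the secondary pulse compared with the same well before compound.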

Chain of human ether-à-go-go-related gene (hERG) potassium channel (Q12809 whole entry, looked up): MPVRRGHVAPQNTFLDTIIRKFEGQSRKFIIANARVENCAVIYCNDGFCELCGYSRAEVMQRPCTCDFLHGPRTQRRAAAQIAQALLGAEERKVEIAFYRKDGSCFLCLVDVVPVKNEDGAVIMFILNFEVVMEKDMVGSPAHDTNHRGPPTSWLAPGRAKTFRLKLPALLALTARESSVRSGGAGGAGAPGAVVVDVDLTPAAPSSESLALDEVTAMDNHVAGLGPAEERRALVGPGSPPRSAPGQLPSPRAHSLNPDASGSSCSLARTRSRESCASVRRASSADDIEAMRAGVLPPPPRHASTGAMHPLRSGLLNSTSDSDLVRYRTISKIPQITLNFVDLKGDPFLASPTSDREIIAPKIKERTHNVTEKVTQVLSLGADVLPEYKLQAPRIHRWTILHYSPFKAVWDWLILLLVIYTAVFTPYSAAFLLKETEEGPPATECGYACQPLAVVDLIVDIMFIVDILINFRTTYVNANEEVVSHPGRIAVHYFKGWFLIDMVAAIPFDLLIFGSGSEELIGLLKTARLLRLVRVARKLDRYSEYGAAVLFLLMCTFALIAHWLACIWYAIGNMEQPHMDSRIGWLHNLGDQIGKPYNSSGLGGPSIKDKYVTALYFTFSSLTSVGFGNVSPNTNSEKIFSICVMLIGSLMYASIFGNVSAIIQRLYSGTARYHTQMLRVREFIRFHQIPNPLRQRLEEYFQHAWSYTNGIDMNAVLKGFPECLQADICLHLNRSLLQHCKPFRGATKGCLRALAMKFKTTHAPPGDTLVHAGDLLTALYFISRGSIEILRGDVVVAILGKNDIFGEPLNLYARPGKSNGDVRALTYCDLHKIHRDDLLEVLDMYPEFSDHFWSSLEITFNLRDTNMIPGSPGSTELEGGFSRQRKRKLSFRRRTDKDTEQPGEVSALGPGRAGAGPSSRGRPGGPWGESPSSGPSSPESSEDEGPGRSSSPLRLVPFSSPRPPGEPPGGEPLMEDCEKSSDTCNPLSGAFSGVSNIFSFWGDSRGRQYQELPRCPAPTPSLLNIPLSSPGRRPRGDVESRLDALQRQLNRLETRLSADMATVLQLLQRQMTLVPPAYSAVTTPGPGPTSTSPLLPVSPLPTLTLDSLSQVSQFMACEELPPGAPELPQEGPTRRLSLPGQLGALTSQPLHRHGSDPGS

SMILES | hERG current change (%, negative = inhibition) at 10uM
CN(C)/C=C/C(=O)c1ccc2noc(-c3cccc(F)c3)c2c1 | -50.2%
Cc1nn(Cc2ccccc2Cl)c(C)c1NC(=O)Cn1nc([N+](=O)[O-])c(Cl)c1C | 7.21%
CCc1nnc(NS(=O)(=O)c2ccc(NC(=O)c3ccccc3OC)cc2)s1 | 18.5%
C=CCN1C(=O)NC(=O)/C(=C/c2ccc(OC)c(COc3ccc(NC(C)=O)cc3)c2)C1=O | 8.75%
CCN1CCN(C2=C(NS(=O)(=O)c3ccccc3)C(=O)c3ccccc3C2=O)CC1 | -5.21%
O=C(Cc1ccc([N+](=O)[O-])cc1)N1CCCCCC1 | -21.9%
Cc1cc(C)c(CN2CCC(N3CCC(C(=O)NCC4CCCO4)CC3)CC2)cc1C (centres unmarked) | -24.4%
COc1ccccc1/C=C\C=N\NC(=O)CCn1nnc2ccccc21 | -3.44%
Cn1c(=O)oc2cc(S(=O)(=O)NCCC(=O)NCCc3ccccc3)ccc21 | 1.29%
O=C(O)C(Cc1c[nH]c2ccccc12)N1C(=O)C2C3c4ccccc4C(c4ccccc43)[C@@H]2C1=O (some centres unmarked) | 18%
COc1ccc(C2CC(c3ccc(Br)cc3)=NN2C(=O)CN2CCCC2)cc1 (centres unmarked) | -68.1%
COC(=O)C1=C(C)N=c2s/c(=C/c3cccs3)c(=O)n2C1c1cccs1 (centres unmarked) | -7.35%
Cc1c(CN2CCC(C(=O)Nc3ccc(Oc4ccccc4)nc3)CC2)cnn1C | -32.8%
COc1ccc(-c2c(C)oc3c(CN4CCOCC4)c(O)ccc3c2=O)cc1 | 7.31%
O=C(CCN1C(=O)COc2ccccc21)NCc1cccnc1 | 6.28%
Fc1ccc2nc(C3CCN(Cc4nc(CC5CC5)no4)CC3)[nH]c2c1 | -51.9%
Cn1c(=O)[nH]c(=O)c2c1ncn2CCCc1ccccc1 | 1.26%
CCOC(=O)N/N=C(/C)c1ccc([N+](=O)[O-])o1 | -25.4%
CC(=O)c1ccc2c3c(cccc13)CC2 | 2.96%
CCOC(=O)N1CCC(NC(=O)CSCc2nc(-c3ccccc3Cl)oc2C)CC1 | -19.5%
COc1ccc(-c2[nH]ncc2CN2CCN(c3ccccn3)CC2)c(OC)c1 | -31.5%
O=C(Cn1cc(-c2nnnn2-c2ccc(Cl)cc2)c(=O)c2ccccc21)c1ccccc1 | 4.29%
O=C(O)c1ccc(N(c2ccccc2)c2ccccc2)cc1 | 2.69%
Cc1noc(C)c1COc1cccc(C(=O)OC(C)C(=O)Nc2c(C)n(C)n(-c3ccccc3)c2=O)c1 (centres unmarked) | 4.8%

SMILES | hERG current change (%, negative = inhibition) at 10uM
CCCn1c(SCCC(=O)O)nc2ccccc21 | 8.62%
NC(=O)N/N=C/c1ccccc1OCC(=O)NCc1ccccc1 | -3.76%
O=C(NCc1ccco1)C1CC(c2ccc(Cl)c(Cl)c2)=NO1 (centres unmarked) | 8.51%
Cc1ccc(/C=N/NC(=O)Cn2cnc3ccccc32)cc1 | 14.4%
C=CCn1c(SCCC(=O)O)nnc1-c1cccs1 | 6.75%
CCOC(=O)c1c(NC(=O)c2ccco2)sc2c1CCCC2 | 4.29%
CCCc1[nH]n(-c2nc3ccccc3s2)c(=O)c1C=NCC(C)C | -75.4%
CC(C)OCCCN1C=C2C(=O)C(C)(OC(=O)CCc3ccccc3)C(=O)C=C2C=C1c1ccc(C#N)cc1 (centres unmarked) | -71.3%
COc1ccc(CC(=O)N2N=C(C)CC2(O)C(F)(F)F)cc1 (centres unmarked) | 2.87%
O=C(CCNC(=O)c1ccccc1Cl)NCCCSc1ccccc1 | -8.64%
CCc1nnc(NC(=O)CCC(=O)NC2CCCCC2)s1 | 15.8%
CN(C)C(=O)c1ccc2c3c(cccc13)CC2 | 24.6%
CCCCCCCNC1=CC(=O)CC(c2ccco2)C1 (centres unmarked) | -76.9%
CCC(C)NC(=O)N[C@@H](Cc1ccccc1)C(=O)O (some centres unmarked) | -1.98%
COc1ccc2nc(N(CCN(C)C)C(=O)c3ccc(C(=O)c4ccccc4)cc3)sc2c1.Cl | -39.2%
COc1cccc(/C=C/C2=CC(C)(C)NC(=S)N2)c1 | 16%
COc1ccc(CCNc2ncnc3c2nnn3Cc2ccccc2)cc1 | 13%
O=C(Nc1cccnc1)c1cccc(S(=O)(=O)N2CCc3ccccc32)c1 | 11%
O=C(c1ccc(Br)cc1)N1CCN(Cc2ccccc2)CC1 | -52.2%
O=C(c1cccc(S(=O)(=O)Nc2ccccc2Cl)c1)N1CCC1 | -0.443%
Oc1ccc(/C=N/NC2=NCCCCC2)cc1 | -16.2%
COc1cccc2c1OCC(CN1CCN(C3CCCCC3)C(CCO)C1)=C2 (centres unmarked) | -17%
CCCCN(CC)CCCNC(=S)Nc1ccc2nc(N3CCN(C)CC3)cc(C)c2c1 | 5.19%
